# Screening results (PubChem)
# Only some compounds are listed: those with a hit (about 7.5% of all), similar ones and a draw of the others.
# SMN2 splice up = enhancers of SMN2 splice variant expression. HEK293 SMN2-luciferase splicing reporter, luminescence, 30-36 h. Potency, µM (titrated, usually from 46.1 µM), inactives show at the highest dose activity change, positive = activation, usual class: activators. 210,000 tested, 2.8% active. AID 1458; further: % of control where 0% means no effect; nearly all actives have a fitted effect of over 55% in size
#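 qHTS luciferase splicing reporter: luminescence rises when SMN2 exon 7 is included in transfected HEK293 cells. Compound exposure lasted 30-36 h at 37C, with 4.5 mM final sodium butyrate as control, followed by a ONE-Glo read.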
# FLuc modulator = counter-screen for miR-21 project: firefly luciferase inhibitors or activators. P08659. purified FLuc, Km substrates, luminescence inhibition. Potency, µM (doses to about 57.5 µM), inactives show top-dose activity change, negative = inhibition, usual class: inhibitors. 360,000 tested, 6.9% active;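 further: plate controls were vehicle for no effect and reference inhibitor for full effect; nearly all actives have a fitted effect of over 55% in size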
# Target sequence (P08659 whole entry, looked up): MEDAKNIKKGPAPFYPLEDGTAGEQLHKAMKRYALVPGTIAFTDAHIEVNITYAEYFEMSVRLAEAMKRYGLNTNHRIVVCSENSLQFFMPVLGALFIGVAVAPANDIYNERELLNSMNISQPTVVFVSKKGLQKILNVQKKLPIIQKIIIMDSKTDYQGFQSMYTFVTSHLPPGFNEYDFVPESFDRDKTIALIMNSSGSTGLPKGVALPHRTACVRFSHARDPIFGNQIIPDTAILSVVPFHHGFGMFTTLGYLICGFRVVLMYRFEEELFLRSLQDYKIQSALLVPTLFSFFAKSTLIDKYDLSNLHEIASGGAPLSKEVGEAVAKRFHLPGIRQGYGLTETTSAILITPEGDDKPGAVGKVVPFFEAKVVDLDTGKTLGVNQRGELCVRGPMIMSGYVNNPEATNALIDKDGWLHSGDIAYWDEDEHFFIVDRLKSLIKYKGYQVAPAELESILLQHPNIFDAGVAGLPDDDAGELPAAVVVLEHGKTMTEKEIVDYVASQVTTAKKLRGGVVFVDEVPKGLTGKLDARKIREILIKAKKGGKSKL
#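 Biochemical qHTS of compounds, final roughly 60 µM downward over six points, against 10 nM purified firefly luciferase using Km concentrations of substrates (10 uM D-luciferin, 10 uM ATP) in Tris acetate pH 7.5 buffer; luminescence output.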
# KinaseGlo FLuc = Kinase-Glo luciferase inhibition (counter-screen); Q27757; Kinase-Glo luciferase, ATP luminescence, 8 min; Potency, µM (top dose mostly 38.3 µM), for the others: at the highest dose activity change, negative = inhibition, actives largely listed as inhibitors; 200,000 tested, 0.28% active; AID 1379; further: on the % scale 0 is the no-effect control and ±100 the full control effect; nearly all actives have a fitted effect of over 60% in size
#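 Light output from Kinase-Glo luciferase with luciferin and 10 uM ATP in 50 mM imidazole pH 7.2, KCl, MgCl2, Tween 20, BSA; compound pin-delivered, 8-min ambient incubation, then luminescence read.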
# Rab9 prom act = activators of Rab9 promoter | 320,000 tested, 2.8% active | Potency, µM (titrated, usually from 9.22 µM), for the others: at the top dose activation, negative = inhibition, usual class: activators | Huh7 Rab9 promoter-luciferase reporter, luminescence, 24 h | AID 485297; further: % of control where 0% means no effect; nearly all actives have a fitted effect of over 60% in size
#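 Huh7 cells stably carrying a Rab9 promoter-luciferase reporter, 1500 cells per well in OP-MEM I with 10% FBS, treated with compound 24 hours at 37C. Luciferase activity read by luminescence after 10 minutes with Amplite reagent.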
# NPC1 promoter act = activators of NPC1 promoter; 320,000 tested, 2.4% active; Huh7 NPC1 promoter luciferase reporter, 24 h; Potency, µM (series often up to 9.22 µM), without a hit: at the top dose activation, usual class: activators; further: % of control where 0% means no effect; nearly all actives have a fitted effect of over 60% in size
#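 Luciferase expression driven by the NPC1 promoter was measured in stably transfected Huh7 cells after a 24 h compound incubation, using a luciferase reagent and a luminescence read.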
# ELG1 genotox = induces genotoxicity in HEK293T cells with luciferase-tagged ELG1; Potency, µM (series often up to 46 µM), inactives show top-dose activity change, positive = activation, hits mostly activators; 330,000 tested, 1.3% active; HEK293T ELG1-luciferase reporter, luminescence, 16 h; further: % of control where 0% means no effect; nearly all actives have a fitted effect of over 60% in size
#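 After overnight (16 hr) compound treatment at 37 °C, ELG1-luciferase HEK293T cells were lysed with ONE-Glo; luminescence quantified 30 min later at room temperature.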
# An asterisk follows results filed as active; ? = inconclusive; nt = not tested or not shown; [ ] = dose if it differs, or a comment. The call rests on the fitted dose curve; in most records, active means well fitted curve in the direction sought with a large enough effect; inconclusive means small, poorly fitted or top-dose-only effect, or another doubt; inactive means no such curve, though single readings can be large; an effect the other way counts as inactive or inconclusive. Potency means the concentration at half of the fitted maximal effect.
SMILES,SMN2 splice up,FLuc modulator,KinaseGlo FLuc,Rab9 prom act,NPC1 promoter act,ELG1 genotox
C=CC[C@](C)(Nc1ccc(OC)cc1)C(=O)OCC,18.1%,nt,-1.2%,nt,nt,nt
CCS(=O)(=O)c1ccc(O)c(NC(=O)COc2ccc(Br)cc2)c1,0.6%,23.9µM*,4.0%,-4.1%,0.5%,-1.4%
Cc1ccc(N2CS(=O)(=O)/C(=C/N(C)C)C2=O)cc1,12.6µM*,12µM*,-27.6%,1.26µM*,2µM*,?
O=C(CSCc1ccccc1F)NCc1ccccc1,?,23.9µM*,2.8%,?,?,?
FCCCOc1ccc(-c2nccc(-c3ccccn3)n2)cc1,nt,19µM*,nt,-0.8%,-1.1%,?
COc1ccc(C(=O)Nc2ccc(N3CCOCC3)cc2)cc1OC,9.4%,23.9µM*,?,10.1%,22.8%,16.1%
Nc1c(Cl)ncnc1N/N=C/c1ccncc1,nt,0.1%,nt,-6.0%,-2.8%,-0.6%
Cc1cc2[nH]c(=O)cc(-c3ccccc3)n2n1,nt,9.53µM*,nt,?,?,?
O=C(Nc1ccccc1Br)c1ccc(OC(=S)N2CCOCC2)cc1,nt,-5.6%,-1.5%,-2.3%,-6.6%,-4.4%
Cc1cccc(NC(=O)c2cnc3sc(N4CCCC4)nn3c2=O)c1C,nt,-0.3%,nt,nt,nt,nt
Cc1cccc(/C=N/N2CCN(c3ccccc3)CC2)c1,17.8µM*,7.57µM*,-5.0%,?,?,?
COC(=O)CC[C@@H](C)C1CC[C@H]2[C@H]3CC[C@H]4C[C@@H]5CCC4(C)[C@@]3(O5)[C@@H](Br)[C@@H](Br)[C@@]12C (stereo not given in full),-4.7%[9.22 µM],nt,-1.4%[7.66 µM],nt,nt,nt
Cc1ccc(CN2C(=O)N/C(=C\c3ccc(-c4ccc(C(=O)O)cc4C)o3)C2=O)cc1,nt,0.9%,nt,-6.0%,-1.1%,-1.8%
Fc1ccc(Cc2nnc(-c3cccs3)o2)cc1,?,?,1.5%,?,21.2%,15.3%
Cc1ccc(C(=O)O/N=C2\CCS(=O)(=O)c3sccc32)cc1,6.6%,0.477µM*,0.8%,4.2%,1.0%,-2.0%
CC(C)c1ccc(NC(=O)c2cc(Br)ccc2Br)cc1,3.8%,?,-2.1%,14.0%,14.4%,3.1%
Cn1nnnc1SCCCNCc1cc(Cl)ccc1OCc1ccccc1F,nt,4.6%,nt,nt,nt,nt
Cc1c(N)cccc1-c1nc2ccccc2[nH]1,10µM*,23.9µM*,-8.8%,29.7%,25.3%,17.9%
Cn1cnc2cc(NCc3ccccc3O)ccc21,nt,?,nt,3.9%,20.1%,16.4%
Cn1nc(C(=O)NCc2ccc(F)cc2)c2ccccc2c1=O,17.8µM*,10.1%,-6.5%,-6.4%,-4.0%,3.8%
COc1ccc(/C=C/C(=O)c2c(O)cc(C)oc2=O)c(OC)c1,-33.9%,1.35µM*,?,1.78µM*,3.55µM*,16.4µM*
COC(=O)Cc1c(C)c2ccc(OC(=O)c3ccco3)cc2oc1=O,-3.6%,16.9µM*,-1.1%,1.2%,-0.3%,4.2%
Cc1cc(NC(=O)c2cc3cccc([N+](=O)[O-])c3[nH]2)ccc1F,nt,5.36µM*,nt,2.24µM*,2.51µM*,?
COC(=O)c1sc(-c2ccc(C(C)(C)C)cc2)cc1NC(=O)c1ccccc1C(=O)O,nt,10.7µM*,nt,22.1%,15.4%,18.3%
C=CCn1c(SCC(=O)Nc2nccs2)nnc1-c1ccco1,-7.3%,5.3%,-1.3%,-0.3%,-2.4%,-0.1%
SMILES,SMN2 splice up,FLuc modulator,KinaseGlo FLuc,Rab9 prom act,NPC1 promoter act,ELG1 genotox
COc1ccc2nc(N/C(N)=N/C(=S)Nc3c(C)cccc3C)nc(C)c2c1,-6.3%,-8.5%,-3.6%,-6.1%,-13.5%,-3.2%
COC(=O)c1ccc(-n2c(/C=C/c3cc(OC)c(OC)c(OC)c3)nc3cc(Cl)ccc3c2=O)cc1,nt,-2.1%,nt,nt,nt,nt
c1ccc(Cn2ccnc2-c2ccco2)cc1,14.7%,21.3µM*,-5.4%,9.7%,13.9%,?
Cc1cc(C)n(-c2ccc(C(=O)Nc3ccc4c(c3)OCO4)cc2)n1,?,13.5µM*,-12.3%,?,?,?
O=C(O)c1ccc(/C=C2\SC(=S)N(NC(=O)c3ccccc3)C2=O)cc1,nt,?,nt,-5.6%[1.84 µM],0.9%,-3.4%
Fc1ccc(-c2nnc(Cc3ccc(Cl)cc3)o2)cc1,nt,16.9µM*,nt,26.3%,?,?
Cc1ccc(C2=N/C(=C\c3cccs3)C(=O)N2Nc2ccccc2)cc1,-1.4%,-19.8%,0.8%,14.9%,-0.2%,-2.0%
CC(C)(C)NC(=O)NC(=O)CSc1nnc(COc2ccccc2Cl)o1,13.5%,16.9µM*,-6.1%,-7.1%,-2.3%,-2.6%
CCCN(CCC)CCNC(=O)Cn1cnc2sc(C)c(S(=O)(=O)N3CCN(c4ccccc4OC)CC3)c2c1=O,-4.1%,-0.6%,nt,nt,nt,nt
Cc1cccc(C(=O)N/N=C/c2ccccn2)c1,2µM*,19µM*,-2.4%,3.55µM*,?,?
Cc1ccc(Nc2nc(C(=O)NCc3ccco3)cs2)cc1,-15.3%,23.9µM*,-3.5%,-2.3%,10.7%,-2.5%
Cc1cc(N)c(-n2cc3c(=O)n(C)c(=O)n(C)c3c2)cc1C,?,16.9µM*,-17.2%,?,16.2%,?
Cc1cc2[nH]c(=O)c3ccccc3n2n1,13.0%,-0.4%,-1.9%,-3.0%,-1.4%,1.3%
COC(=O)c1ccc2c(=O)n(CCCCCC(=O)NCc3ccc(OC)cc3)c(=O)[nH]c2c1,nt,-6.7%,nt,nt,nt,nt
CCOC(=O)C(C)Sc1ncc(-c2ccccc2)cn1 (stereo not given),3.4%,21.3µM*,-3.5%,23.0%,5.1%,8.2%
CC(C)(C)c1ccc(NC(=O)C2=CC=CN3CCS(=O)(=O)N=C23)cc1,nt,nt,nt,?,29.8%,?
CCOC(=O)c1cnc(SCc2ccccc2)nc1N,5.62µM*,2.13µM*,-0.8%,0.891µM*,1.58µM*,7.31µM*
COCC(C)N=C1NN=C(c2c[nH]c3ccccc23)CS1 (stereo not given),nt,21.3µM*,-1.7%,?,18.7%,?
C/C(N=NC(=[SH+])SCc1ccccc1)=C1\C=CC=CN1.[Cl][Cu],-63.9%[9.22 µM],nt,-0.2%[7.66 µM],nt,nt,nt
N#C/C(=C\c1ccc(O)c(O)c1)C(=O)Nc1cccc2ncccc12,nt,?,nt,-1.0%,-0.9%,-27.1%
Cc1[nH]c2ccccc2c1C(=O)/C=C/c1ccccc1,27.7%,4.78µM*,5.4%,?,3.16µM*,13.8%
CCc1ccc(NC(=O)COc2cccc(-n3cnnn3)c2)cc1,nt,19µM*,nt,-2.9%,-1.6%,4.0%
CN(C)S(=O)(=O)c1cccc(-c2cn3ccccc3n2)c1,1.2%,-11.1%,-0.1%,25.9%,14.1%,1.9%
N#C/C(C(=O)c1ccccc1)=C1/CCCCCN1,?,21.3µM*,-8.2%,2.51µM*,?,?
COc1ccc(OC)c(-c2csc(NC(=O)CN3C(=O)NC4(CCCC4)C3=O)n2)c1,nt,-2.7%,nt,-10.3%,-2.7%,0.9%
CC(C)c1ccc(/C=N/NC(=O)c2ccccc2Cl)cc1,nt,23.9µM*,0.5%,1.1%,-16.9%,?
